nsP2pro inh = inhibitors of chikungunya virus nsP2 protease. Q8JUX6. FRET peptide cleavage, nsP2pro, fluorescence 1 h. Potency, µM (series often up to 24.9 µM), inactives show at the highest dose activity change, negative = inhibition, most hits filed as inhibitors. 1.1% of 31,000 active. AID 1964107; also: nearly all actives have a fitted effect of over 60% in size
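Enzyme 150 nM, substrate 2.5 uM (both final); Tris-HCl 10 mM pH 8.0 + 0.01% Tween 20; cpd up to 25 uM, 7 pts; 15 min preinc., 1 h RT; fluorescence ex 525/em 598.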
CHIKV nsP2 cell = cell-based CHIKV nsP2 protease inhibition, secondary | shares compounds with nsP2pro inh | cell-based CHIKV nsP2 protease reporter assay | Potency, µM (titrated, usually from 51.1 µM), without a hit: at the highest dose activity change, negative = inhibition, usual class: inhibitors | 10% of 450 active | AID 1964100; also: nearly all actives have a fitted effect of over 70% in size
Target sequence (Q8JUX6 220-798 limits assumed): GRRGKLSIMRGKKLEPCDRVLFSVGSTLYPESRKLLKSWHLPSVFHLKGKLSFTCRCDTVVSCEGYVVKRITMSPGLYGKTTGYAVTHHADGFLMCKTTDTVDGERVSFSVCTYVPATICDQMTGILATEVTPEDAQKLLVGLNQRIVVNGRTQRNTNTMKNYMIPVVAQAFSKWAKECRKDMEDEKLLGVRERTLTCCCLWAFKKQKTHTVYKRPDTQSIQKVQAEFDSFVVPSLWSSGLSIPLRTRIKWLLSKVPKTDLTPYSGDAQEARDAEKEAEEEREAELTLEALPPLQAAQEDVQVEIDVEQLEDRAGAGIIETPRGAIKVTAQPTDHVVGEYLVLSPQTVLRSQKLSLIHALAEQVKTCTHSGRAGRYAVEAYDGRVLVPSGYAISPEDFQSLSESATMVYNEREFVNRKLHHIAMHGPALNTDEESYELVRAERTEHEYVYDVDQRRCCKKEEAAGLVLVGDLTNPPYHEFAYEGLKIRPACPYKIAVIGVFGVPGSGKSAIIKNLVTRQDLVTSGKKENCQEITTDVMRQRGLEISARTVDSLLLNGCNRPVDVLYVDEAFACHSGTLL
CHIKV NSP2 FL = inhibits full-length CHIKV NSP2 enzyme | 39% of 410 active | shares compounds with nsP2pro inh | AID 1964101 | Full-length CHIKV NSP2 protease enzymatic counterscreen | Potency, µM (top dose mostly 50.7 µM), for inactives: at the top dose activity change, negative = inhibition, usual class: inhibitors; also: nearly all actives have a fitted effect of over 65% in size
Furin counterscr = inhibits human furin in a CHIKV nsP2 protease selectivity counterscreen. shares compounds with nsP2pro inh. Recombinant human furin enzymatic counterscreen, fluorogenic substrate. Potency, µM (top dose mostly 50.6 µM), for inactives: at the top dose activity change, negative = inhibition, usual class: inhibitors. 6% of 410 active
nsP2 NS23 pep = selectivity test for CHIKV nsP2 protease inhibitors: endogenous NS2/3 peptide; shares compounds with nsP2pro inh; Purified CHIKV nsP2 protease, endogenous NS2/3 peptide cleavage; Potency, µM (highest dose often 51 µM), without a hit: at the top dose activity change, negative = inhibition, most hits filed as inhibitors; 34% of 410 active; also: nearly all actives have a fitted effect of over 55% in size
Papain counter = papain protease inhibition, counterscreen for nsP2pro inhibitors | shares compounds with nsP2pro inh | purified papain protease activity, enzymatic inhibition | Potency, µM (highest dose often 51 µM), without a hit: at the highest dose activity change, negative = inhibition, actives largely listed as inhibitors | 5% of 410 active | AID 1964104
nsP2pro confirm = CHIKV nsP2 protease inhibition, confirmatory qHTS; Potency, µM (doses to about 25.5 µM), without a hit: top-dose activity change, negative = inhibition, most hits filed as inhibitors; 43% of 410 active; CHIKV nsP2 protease enzymatic activity, qHTS; shares compounds with nsP2pro inh; also: nearly all actives have a fitted effect of over 75% in size
HCV NS3 counter = inhibits HCV NS3/4A protease in an nsP2pro selectivity counterscreen. shares compounds with nsP2pro inh. HCV NS3/4A protease biochemical counterscreen. Potency, µM (doses to about 50.9 µM), actives largely listed as inhibitors. 20% of 410 active. AID 1964106; also: nearly all actives have a fitted effect of over 55% in size
* marks the source's active call; other numbers are inactive results; i = inactive; ? = inconclusive; ! = not confirmed by another sample; [ ] = dose if it differs, or a comment. This is one part of a sample in which hits are shown more often than they occur. Calls follow the shape of the full dose curve. % is scaled to controls: 0 for no effect and ±100 for the full control effect; potency is read from the fitted curve at half-maximal effect.

SMILES	nsP2pro inh	others
O[C@@H]1[C@@H](Cn2cc(C3CC3)nn2)C[C@@H](NCc2nccs2)[C@@H]1O	-9.3%
O=C1NC2(CCN(C(=O)Cc3ccccc3)C2)OCc2ccccc21 (stereo unspecified)	i
COc1ccc(CNS(=O)(=O)c2cc(-c3[nH]ncc3C(=O)N3CCCC3)oc2C)cc1	7.08µM*	CHIKV nsP2 cell=5.8%;CHIKV NSP2 FL=?;Furin counterscr=-6.7%;nsP2 NS23 pep=-4.2%;Papain counter=-5.9%;nsP2pro confirm=-7.6%;HCV NS3 counter=?
COc1cc(O)c2c(c1)C1OC1C[C@H](O)[C@H](O)C(=O)/C=C\C[C@H](C)OC2=O (stereo partly specified)	-15.8%
CCOc1ccc(CCNC(C)=O)cc1OCC	i
COc1ccc(-c2cc(C(=O)N3CCOC(c4ccc(F)cc4)C3)[nH]n2)cc1 (stereo unspecified)	i
Cc1ccc(CNC(=O)c2cc3sccc3n2Cc2ccc(F)cc2)cc1	14.1%
CC(C)=CCC/C(C)=C/CO[C@@H]1O[C@H](CO[C@@H]2OC[C@](O)(CO)[C@H]2O)[C@@H](O)[C@H](O)[C@H]1O	-9.0%[10 µM]
O=C(NC1CCCc2c1cnn2-c1ccc(F)cc1F)c1ccncc1 (stereo unspecified)	-10.4%
CNC(=O)Nc1cccn2nc(-c3ccccc3)nc12	-28.4%
CCCCOC(=O)C(=O)Nc1cccc(-c2nn[nH]n2)c1	-1.3%
CCC(=O)O[C@H]1C(C)(C)[C@H]([C@@H](O)C(=O)OC)[C@]2(C)C(=O)[C@@]1(O)[C@H]1O[C@]13C1CC(=O)O[C@@H](c4ccoc4)[C@]1(C)CCC32 (stereo partly specified)	?	CHIKV nsP2 cell=11.5%[17.6 µM];CHIKV NSP2 FL=?;Furin counterscr=-0.4%[17.3 µM];nsP2 NS23 pep=-11.1%[17.2 µM];Papain counter=-5.2%[17.2 µM];nsP2pro confirm=?;HCV NS3 counter=?
CC(C)c1ccccc1-c1nc(NCc2ccc(-c3cccnc3)cc2)c2sccc2n1	1.1%
O=C(O)C[C@H]1CCC(=O)[C@@H]1C/C=C\CCO	33.8%
CC(C)=CCCC1(C)C=Cc2c(O)c3c(c(CC=C(C)C)c2O1)OC12C(=CC4CC1C(C)(C)OC2(C/C=C(/C)C(=O)O)C4=O)C3=O (stereo unspecified)	?	CHIKV nsP2 cell=?;CHIKV NSP2 FL=-6.2%;Furin counterscr=-13.3%;nsP2 NS23 pep=?;Papain counter=-19.5%;nsP2pro confirm=?;HCV NS3 counter=i
CCC(=C(CC)c1ccc(OP(=O)(O)O)cc1)c1ccc(OP(=O)(O)O)cc1	3.4%[0.199 µM]
CCOC(=O)C1=C(C)NC(C)=C(C(=O)OCC)C1c1ccccc1/C=C/C(=O)OC(C)(C)C	-20.9%
Cc1cnc(C(=O)NC2C[C@H]3CC[C@@H](C2)N3S(=O)(=O)c2ccc(C)c(F)c2)cn1 (stereo partly specified)	-1.3%
O=C(Nc1ccc(N2CCC(N3CCCCC3)CC2)c(C(=O)O)c1)c1ccccc1	10.7µM*	CHIKV nsP2 cell=-4.7%;CHIKV NSP2 FL=2.91µM*;Furin counterscr=?;nsP2 NS23 pep=9.19µM*;Papain counter=-3.0%;nsP2pro confirm=6.34µM*;HCV NS3 counter=1.83µM*
C[C@@]12C[C@@H](c3ccoc3)OC(=O)C1CC[C@]1(C)[C@H]2[C@H]2C=C[C@]1(O)C(=O)O2 (stereo partly specified)	5.44µM*	CHIKV nsP2 cell=-8.8%[33.5 µM];CHIKV NSP2 FL=8.9%[33.5 µM];Furin counterscr=11.8%[33.5 µM];nsP2 NS23 pep=3.1%[33.5 µM];Papain counter=-13.2%[33.5 µM];nsP2pro confirm=-8.9%[16.7 µM];HCV NS3 counter=i
O=c1c2ccc(Cl)cc2nc2sc(Nc3ccc4c(c3)CCC4)nn12	i
COc1ccc(CNC(=O)[C@@H]2CCC[C@@H](NCc3cccnc3)CN(C)C(=O)C2)cc1	1.9%[39.2 µM]
CC1=C2C[C@@]3(C)[C@@H](CCC[C@@H]3C)C[C@@]2(O)OC1=O	-27.5%
Cc1ccc(CNCc2cccn2-c2nnc(N3CCCC3)s2)cc1	-6.8%
Cc1ccc(OCCn2c(CCNC(=O)CCc3ccc(N)cc3)nc3ccccc32)cc1	-19.8%
SMILES	nsP2pro inh	others
COc1ccccc1C(c1c(O)cc(C)n(Cc2ccco2)c1=O)N1CCCCC1 (stereo unspecified)	-21.1%
COC(=O)C1=CO[C@@H](O[C@@H]2O[C@H](CO)[C@@H](O)[C@H](O)[C@H]2O)[C@@H]2C(C)CC(=O)[C@]12O (stereo partly specified)	8.3%[10 µM]
O=C(O)c1cc(-c2c(-c3ccccc3)nn3ccccc23)n[nH]c1=O	13.1%
COc1ccc(-c2ccc(CN3CC(C)(NC(C)=O)C3)s2)cn1	i
Cc1ccc(CN(Cc2ccco2)C(=O)c2ccc(Cl)cc2Cl)cc1	31.7%
c1ccc2[nH]c(-c3ccc(NCc4ccc5c(c4)OCCO5)cc3)nc2c1	-8.1%
O=C(NCc1ccc(F)cc1)c1nnc(Cc2cccc(F)c2)o1	-13.6%
COc1ccccc1CNc1nc(-c2ccco2)nn1S(=O)(=O)c1ccc(Cl)cc1	8.91µM*	CHIKV nsP2 cell=17.0%
C=C1C(=O)OC2/C=C(\C)CC/C=C(\C=O)C(OC)C(OC(=O)C(C)CC)C12 (stereo unspecified)	24.3%
COc1ccc([N+](=O)[O-])c(S(=O)(=O)c2ccccc2)n1	2.24µM*	CHIKV nsP2 cell=1.83µM*;CHIKV NSP2 FL=13µM*;Furin counterscr=?;nsP2 NS23 pep=3.26µM*;Papain counter=-11.6%;nsP2pro confirm=5.65µM*;HCV NS3 counter=?
O=C(NCc1cccnc1)c1cc(CN2CCC(Cc3ccccc3)CC2)on1	i
CC1(C)[C@H]2C[C@H](C/C=C\CCCC(=O)O)[C@@H](NC(=O)c3csc4ccc(O)cc34)[C@@H]1C2	28.6%
CC(C)C1C(OC(=O)/C=C/c2ccccc2)CC2(C)OC2CCC2(C)OC2C1O (stereo unspecified)	-12.1%
COC(=O)[C@H](OC(C)=O)[C@H]1C(C)(C)C(=O)[C@H]2CC3=C4CC(=O)O[C@@H](c5ccoc5)[C@]4(C)CCC3[C@@]1(C)C2=O (stereo partly specified)	-10.0%[10 µM]
Cc1cc(C)nc(NC(=S)N2CCN(c3cc(Br)cc(C(F)(F)F)c3)CC2)c1	-6.3%

Screens deposited in PubChem BioAssay by National Center for Advancing Translational Sciences (NCATS).
